Reference: the supplement of paper PMC10849652
The full data set covers some 7,900 targets. This sample favours those with a hit. About 0.6% of all pairs of compound and target were hits.

Key:
Assay in all cases: log2 fold change, soluble protein after heating vs DMSO (PISA); higher = thermal stabilisation; K562 cells, 10 uM, 30 min; active = over 0.2 and 3.5 SD of the protein, either way, in both replicates (recomputed)
[1] = compound: CC1=C(C=C(C=C1)NC(=O)C2=CC(=CC=C2)C(C)(C)C#N)NC3=CC4=C(C=C3)N=CN(C4=O)C
How it was run: (§1)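 Soluble protein was defined as the supernatant after 21,000xg for 90 min. It came from K562 cells at 2×10^6 cells/mL given 10 μM compound for 30 min, heated in aliquots for 3 min across 48°C-58°C, pooled, and extracted in PBS with 0.5% NP-40 at 4°C, and was quantified by TMTpro 16plex LC-MS/MS with equalised channel sums. Thermal stability against control samples, from duplicates, is reported as log2 fold change.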

[2] = compound: CC1=C(C=C(C=C1)NC(=O)C2=CC(=CC=C2)N(C)C)NC(=O)C3=CC=C(C=C3)O
How it was run: as §1

[3] = compound: CC1=CC=C(C=C1)SC2=C3C=C(SC3=CN=C2)C(=O)N
How it was run: as §1

[4] = compound: CC1=NC(=CC=C1)C2=C(N=C(N2)C(C)(C)C)C3=CC4=NC=CN=C4C=C3
How it was run: as §1

Nexturastat A = compound: CCCCN(Cc1ccc(C(=O)NO)cc1)C(=O)Nc1ccccc1 [Nexturastat A]
How it was run: as §1

vemurafenib = compound: CCCS(=O)(=O)Nc1ccc(F)c(C(=O)c2c[nH]c3ncc(-c4ccc(Cl)cc4)cc23)c1F [vemurafenib]
How it was run: as §1

[5] = compound: CCCS(=O)(=O)Nc1ccc(F)c(C(=O)c2c[nH]c3ncc(Cl)cc23)c1F
How it was run: as §1

[6] = compound: CCCc1cc(C)[nH]c(=O)c1CNC(=O)c1cc(-c2ccnc(N3CCN(C)CC3)c2)cc2c1cnn2C(C)C
How it was run: as §1

givinostat = compound: CCN(CC)Cc1ccc2cc(COC(=O)Nc3ccc(C(=O)NO)cc3)ccc2c1 [givinostat]
How it was run: as §1

barasertib = compound: CCN(CCCOc1ccc2c(Nc3cc(CC(=O)Nc4cccc(F)c4)[nH]n3)ncnc2c1)CCOP(=O)(O)O [barasertib]
How it was run: as §1

Measured: log2 fold change

RDH13 (UniProt Q8NBN7)
Chain of UniProt Q8NBN7 (Q8NBN7 whole entry, looked up): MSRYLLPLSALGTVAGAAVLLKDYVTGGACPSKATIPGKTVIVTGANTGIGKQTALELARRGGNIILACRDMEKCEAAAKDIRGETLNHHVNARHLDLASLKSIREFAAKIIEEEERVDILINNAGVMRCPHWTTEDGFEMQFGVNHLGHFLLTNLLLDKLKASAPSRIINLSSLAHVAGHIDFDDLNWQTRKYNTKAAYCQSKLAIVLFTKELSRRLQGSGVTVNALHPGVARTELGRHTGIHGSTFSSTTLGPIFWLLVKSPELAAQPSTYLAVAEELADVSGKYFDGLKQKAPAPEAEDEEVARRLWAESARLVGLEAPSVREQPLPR
inactive: [1] 0.011 | [2] -0.082 | [3] 0.045 | [4] 0.078 | Nexturastat A -0.046 | vemurafenib 0.044 | [5] 0.019 | [6] -0.01 | givinostat -0.002 | barasertib 0.033

SH2D1B (UniProt O14796)
inactive: [1] -0.781 | [2] 0.013 | [3] -0.01 | [4] -0.011 | Nexturastat A 0.143 | vemurafenib 0.048 | [5] -0.135 | [6] -0.146 | givinostat -0.028

ROCK2 (UniProt O75116)
inactive: [1] 0.009 | [2] -0.044 | [3] -0.037 | [4] 0.02 | Nexturastat A -0.004 | vemurafenib 0.034 | [5] -0.005 | [6] -0.06 | givinostat 0.055 | barasertib 0.027

RNPEP (UniProt Q9H4A4)
Chain of UniProt Q9H4A4 (Q9H4A4 whole entry, looked up): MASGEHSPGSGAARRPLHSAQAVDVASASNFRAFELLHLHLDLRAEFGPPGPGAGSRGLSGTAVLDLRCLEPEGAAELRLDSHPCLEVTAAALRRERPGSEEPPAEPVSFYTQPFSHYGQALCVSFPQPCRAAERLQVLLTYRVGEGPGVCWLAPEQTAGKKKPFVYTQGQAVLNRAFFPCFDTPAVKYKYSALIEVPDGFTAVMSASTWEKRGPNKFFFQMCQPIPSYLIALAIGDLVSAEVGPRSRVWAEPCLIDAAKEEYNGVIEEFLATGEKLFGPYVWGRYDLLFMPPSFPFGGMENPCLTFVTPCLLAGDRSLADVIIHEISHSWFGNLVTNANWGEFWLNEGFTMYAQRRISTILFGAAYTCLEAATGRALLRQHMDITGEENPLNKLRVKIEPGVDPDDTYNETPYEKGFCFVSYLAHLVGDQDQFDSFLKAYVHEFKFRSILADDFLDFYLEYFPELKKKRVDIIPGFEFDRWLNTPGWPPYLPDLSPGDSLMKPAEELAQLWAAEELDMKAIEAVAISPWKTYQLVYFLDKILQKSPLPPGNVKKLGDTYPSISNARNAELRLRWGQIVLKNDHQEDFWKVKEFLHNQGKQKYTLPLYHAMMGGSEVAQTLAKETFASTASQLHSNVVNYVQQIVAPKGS
inactive: [1] 0.032 | [2] -0.024 | [3] 0.002 | [4] 0.023 | Nexturastat A -0.023 | vemurafenib 0.058 | [5] 0.052 | [6] -0.013 | givinostat -0.112 | barasertib 0.036

SACM1L (UniProt Q9NTJ5)
inactive: [1] 0.08 | [2] -0.024 | [3] -0.004 | [4] 0.031 | Nexturastat A -0.03 | vemurafenib 0.052 | [5] 0.069 | [6] 0.043 | givinostat 0.028 | barasertib 0.049

SEC16A isoform 5 (UniProt O15027)
inactive: [1] -0.079 | [2] -0.042 | [3] 0.036 | [4] -0.001 | Nexturastat A 0.044 | vemurafenib 0.035 | [5] -0.031 | [6] 0.061 | givinostat 0.09 | barasertib 0.043

RBM26 isoform 2 (UniProt Q5T8P6)
inactive: [1] 0.122 | [2] -0.088 | [3] 0.033 | [4] 0.116 | Nexturastat A -0.184 | vemurafenib 0.143 | [5] 0.09 | [6] -0.014 | givinostat 0.097 | barasertib 0.079

RBM25 (UniProt P49756)
Chain of UniProt P49756 (P49756 whole entry, looked up): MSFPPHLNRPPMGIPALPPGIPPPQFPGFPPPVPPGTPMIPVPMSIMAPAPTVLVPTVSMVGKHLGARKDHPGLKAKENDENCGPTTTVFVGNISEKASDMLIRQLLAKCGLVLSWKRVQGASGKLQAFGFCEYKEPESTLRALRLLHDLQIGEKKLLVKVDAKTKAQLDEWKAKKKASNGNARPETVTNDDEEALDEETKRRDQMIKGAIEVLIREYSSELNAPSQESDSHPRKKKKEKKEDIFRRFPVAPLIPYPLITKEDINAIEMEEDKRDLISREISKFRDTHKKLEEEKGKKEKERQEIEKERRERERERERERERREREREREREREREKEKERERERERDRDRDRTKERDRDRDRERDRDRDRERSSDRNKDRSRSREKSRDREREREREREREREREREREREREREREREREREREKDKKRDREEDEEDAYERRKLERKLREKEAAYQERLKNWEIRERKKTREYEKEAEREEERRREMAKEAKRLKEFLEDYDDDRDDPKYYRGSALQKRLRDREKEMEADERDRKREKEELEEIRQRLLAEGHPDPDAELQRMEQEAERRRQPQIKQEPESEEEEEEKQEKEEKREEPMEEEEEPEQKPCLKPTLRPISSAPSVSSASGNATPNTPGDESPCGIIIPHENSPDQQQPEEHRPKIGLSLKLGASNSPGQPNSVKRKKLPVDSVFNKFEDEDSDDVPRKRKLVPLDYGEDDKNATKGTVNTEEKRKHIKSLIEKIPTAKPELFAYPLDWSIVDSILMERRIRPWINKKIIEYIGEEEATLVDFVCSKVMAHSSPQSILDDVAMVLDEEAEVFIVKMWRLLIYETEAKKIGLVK
inactive: [1] -0.032 | [2] 0.017 | [3] -0.007 | [4] -0.074 | Nexturastat A 0.02 | vemurafenib 0.019 | [5] 0 | [6] -0.093 | givinostat 0.202 | barasertib 0.035

RPP25L (UniProt Q8N5L8)
inactive: [1] -0.028 | [2] -0.015 | [3] 0.036 | [4] 0.02 | Nexturastat A -0.01 | vemurafenib -0.034 | [5] -0.035 | [6] -0.048 | givinostat -0.073 | barasertib -0.025

RPS14 (UniProt P62263)
inactive: [1] 0.03 | [2] 0 | [3] -0.041 | [4] -0.004 | Nexturastat A 0.102 | vemurafenib -0.066 | [5] -0.038 | [6] 0.046 | givinostat 0.023 | barasertib -0.04

RAB3GAP2 (UniProt Q9H2M9)
inactive: [1] -0.001 | [2] -0.018 | [3] 0.017 | [4] -0.029 | Nexturastat A 0.215 | vemurafenib 0.06 | [5] 0.026 | [6] 0.092 | givinostat 0.106 | barasertib 0.068

RGS10 (UniProt O43665)
Chain of UniProt O43665 (O43665 whole entry, looked up): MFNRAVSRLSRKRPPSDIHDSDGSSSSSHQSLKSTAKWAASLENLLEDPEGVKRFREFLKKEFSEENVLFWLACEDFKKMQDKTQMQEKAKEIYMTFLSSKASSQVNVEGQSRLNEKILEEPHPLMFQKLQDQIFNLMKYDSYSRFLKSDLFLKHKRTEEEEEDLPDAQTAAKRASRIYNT
inactive: [1] -0.012 | [2] -0.02 | [3] -0.02 | [4] -0.041 | Nexturastat A -0.012 | vemurafenib 0.048 | [5] 0.034 | [6] 0.02 | givinostat 0.026 | barasertib 0.016

RSPRY1 (UniProt Q96DX4)
Chain of UniProt Q96DX4 (Q96DX4 whole entry, looked up): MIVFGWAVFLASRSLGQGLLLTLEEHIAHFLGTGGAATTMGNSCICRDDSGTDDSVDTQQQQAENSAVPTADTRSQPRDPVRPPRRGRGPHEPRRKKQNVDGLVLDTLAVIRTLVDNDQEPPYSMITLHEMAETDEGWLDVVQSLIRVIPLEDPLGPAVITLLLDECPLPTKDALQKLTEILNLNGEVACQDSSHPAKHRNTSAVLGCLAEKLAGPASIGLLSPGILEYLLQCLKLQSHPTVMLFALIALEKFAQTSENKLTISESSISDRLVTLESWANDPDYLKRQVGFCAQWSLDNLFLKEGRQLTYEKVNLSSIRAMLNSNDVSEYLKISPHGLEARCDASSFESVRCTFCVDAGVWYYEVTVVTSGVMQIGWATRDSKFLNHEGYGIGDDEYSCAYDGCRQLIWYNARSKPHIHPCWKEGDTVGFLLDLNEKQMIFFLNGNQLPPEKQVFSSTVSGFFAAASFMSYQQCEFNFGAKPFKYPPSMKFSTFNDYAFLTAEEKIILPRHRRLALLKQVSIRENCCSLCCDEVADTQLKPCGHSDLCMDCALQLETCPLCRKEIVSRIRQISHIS
inactive: [1] 0.106 | [2] -0.026 | [3] -0.183 | [4] -0.035 | Nexturastat A -0.021 | vemurafenib 0.034 | [5] -0.031 | [6] -0.107 | givinostat -0.007 | barasertib -0.004

SCCPDH (UniProt Q8NBX0)
Chain of UniProt Q8NBX0 (Q8NBX0 whole entry, looked up): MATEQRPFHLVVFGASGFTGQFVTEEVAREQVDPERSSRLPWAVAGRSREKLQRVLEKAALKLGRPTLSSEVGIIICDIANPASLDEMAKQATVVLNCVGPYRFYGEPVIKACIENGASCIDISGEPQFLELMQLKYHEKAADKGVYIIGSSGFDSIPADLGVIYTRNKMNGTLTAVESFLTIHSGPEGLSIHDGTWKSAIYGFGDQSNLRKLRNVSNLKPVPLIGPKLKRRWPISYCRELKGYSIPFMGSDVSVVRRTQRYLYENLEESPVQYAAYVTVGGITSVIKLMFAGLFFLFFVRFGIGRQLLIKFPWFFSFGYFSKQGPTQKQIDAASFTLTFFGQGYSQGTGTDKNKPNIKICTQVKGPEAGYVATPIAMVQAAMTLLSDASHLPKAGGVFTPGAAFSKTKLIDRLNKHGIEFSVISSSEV
inactive: [1] 0.147 | [2] -0.092 | [3] 0.074 | [4] 0.037 | Nexturastat A -0.232 | vemurafenib -0.016 | [5] -0.123 | [6] 0.016 | givinostat 0.183 | barasertib 0.046

RPS19 (UniProt P39019)
inactive: [1] 0.008 | [2] 0.007 | [3] -0.054 | [4] -0.009 | Nexturastat A 0.121 | vemurafenib -0.07 | [5] -0.066 | [6] -0.039 | givinostat 0.013 | barasertib -0.083

RPS3 (UniProt P23396)
inactive: [1] 0.011 | [2] 0.003 | [3] -0.077 | [4] -0.042 | Nexturastat A 0.069 | vemurafenib -0.086 | [5] -0.102 | [6] 0.041 | givinostat 0.007 | barasertib -0.088

RPS27A (UniProt P62979)
inactive: [1] -0.023 | [2] -0.011 | [3] -0.179 | [4] -0.075 | Nexturastat A 0.368 | vemurafenib -0.126 | [5] -0.224 | [6] 0.152 | givinostat -0.109 | barasertib -0.119

RPS13 (UniProt P62277)
inactive: [1] 0.006 | [2] 0.022 | [3] -0.044 | [4] -0.057 | Nexturastat A 0.119 | vemurafenib -0.144 | [5] -0.09 | [6] 0.091 | givinostat 0.045 | barasertib -0.101

RIC8A isoform 3 (UniProt Q9NPQ8)
Chain of UniProt Q9NPQ8 (Q9NPQ8 whole entry, looked up): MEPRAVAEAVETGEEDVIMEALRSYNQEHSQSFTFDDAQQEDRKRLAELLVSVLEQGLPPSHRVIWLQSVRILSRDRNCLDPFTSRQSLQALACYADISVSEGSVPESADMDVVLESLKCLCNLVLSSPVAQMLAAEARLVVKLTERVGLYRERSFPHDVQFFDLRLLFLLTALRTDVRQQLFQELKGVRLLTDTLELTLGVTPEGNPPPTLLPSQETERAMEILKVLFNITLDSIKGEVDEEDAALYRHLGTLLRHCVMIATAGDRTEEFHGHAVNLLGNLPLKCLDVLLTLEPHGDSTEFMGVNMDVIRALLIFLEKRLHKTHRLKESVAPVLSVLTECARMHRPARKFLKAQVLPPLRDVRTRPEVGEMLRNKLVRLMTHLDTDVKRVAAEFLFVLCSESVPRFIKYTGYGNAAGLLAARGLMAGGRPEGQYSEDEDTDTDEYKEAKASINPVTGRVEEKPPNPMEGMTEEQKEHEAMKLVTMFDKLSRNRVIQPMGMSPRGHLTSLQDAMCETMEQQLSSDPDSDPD
inactive: [1] 0.074 | [2] -0.051 | [3] 0.024 | [4] 0.023 | Nexturastat A 0.198 | vemurafenib 0.028 | [5] 0.085 | [6] 0.111 | givinostat 0.028 | barasertib 0.073

SH3GL1 (UniProt Q99961)
inactive: [1] 0.022 | [2] -0.077 | [3] 0.06 | [4] 0.021 | Nexturastat A 0.141 | vemurafenib 0.1 | [5] 0.1 | [6] 0.037 | givinostat 0.024 | barasertib 0.084

RAB8B (UniProt Q92930)
Chain of UniProt Q92930 (Q92930 whole entry, looked up): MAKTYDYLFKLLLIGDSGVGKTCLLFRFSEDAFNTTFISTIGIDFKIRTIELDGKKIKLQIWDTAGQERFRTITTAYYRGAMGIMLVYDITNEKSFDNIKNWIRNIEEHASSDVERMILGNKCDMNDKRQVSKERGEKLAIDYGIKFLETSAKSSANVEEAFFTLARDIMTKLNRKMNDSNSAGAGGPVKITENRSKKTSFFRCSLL
inactive: [1] 0.055 | [2] 0.013 | [3] 0.073 | [4] 0.081 | Nexturastat A -0.082 | vemurafenib 0.192 | [5] 0.018 | [6] 0.109 | givinostat -0.014 | barasertib -0.016

RPS18 (UniProt P62269)
inactive: [1] -0.014 | [2] 0 | [3] -0.049 | [4] -0.061 | Nexturastat A 0.148 | vemurafenib -0.125 | [5] -0.04 | [6] -0.01 | givinostat 0.021 | barasertib -0.067

RBM26 isoform 3 (UniProt Q5T8P6)
inactive: [1] 0.017

RHEB (UniProt Q15382)
Chain of UniProt Q15382 (Q15382 whole entry, looked up): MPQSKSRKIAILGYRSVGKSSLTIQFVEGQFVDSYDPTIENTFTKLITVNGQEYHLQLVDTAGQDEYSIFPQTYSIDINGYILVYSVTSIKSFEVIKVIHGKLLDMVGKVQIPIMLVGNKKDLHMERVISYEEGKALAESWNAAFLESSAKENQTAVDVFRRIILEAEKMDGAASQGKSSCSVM
inactive: [1] 0.008 | [2] -0.002 | [3] 0.008 | [4] 0.052 | vemurafenib -0.004 | [5] 0.021 | [6] -0.026 | givinostat -0.009 | barasertib 0.014
active: Nexturastat A -0.277

RNASET2 (UniProt O00584)
inactive: [1] 0.007 | [2] 0.026 | [3] 0.033 | [4] 0.027 | Nexturastat A -0.079 | vemurafenib -0.019 | [5] 0.004 | [6] 0.001 | givinostat -0.006 | barasertib -0.013

SLC18B1 (UniProt Q6NT16)
Chain of UniProt Q6NT16 (Q6NT16 whole entry, looked up): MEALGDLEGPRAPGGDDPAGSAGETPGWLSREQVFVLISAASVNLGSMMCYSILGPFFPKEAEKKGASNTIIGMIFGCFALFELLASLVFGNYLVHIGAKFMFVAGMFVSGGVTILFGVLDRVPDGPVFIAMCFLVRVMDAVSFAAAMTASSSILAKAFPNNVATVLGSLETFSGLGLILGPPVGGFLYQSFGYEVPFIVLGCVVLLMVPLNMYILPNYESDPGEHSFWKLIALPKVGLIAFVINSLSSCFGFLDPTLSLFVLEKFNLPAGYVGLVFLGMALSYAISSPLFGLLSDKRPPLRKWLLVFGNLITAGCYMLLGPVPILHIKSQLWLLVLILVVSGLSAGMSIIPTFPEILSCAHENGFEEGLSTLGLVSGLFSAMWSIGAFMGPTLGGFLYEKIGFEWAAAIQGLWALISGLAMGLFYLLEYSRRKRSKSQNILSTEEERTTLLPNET
inactive: [1] -0.016 | [2] -0.194 | [3] -0.07 | [4] -0.111 | Nexturastat A 0.034 | vemurafenib 0.069 | [5] 0.005 | [6] -0.044 | givinostat -0.02 | barasertib 0.084

RRAS2 isoform 4 (UniProt P62070)
Chain of UniProt P62070 (P62070 whole entry, looked up): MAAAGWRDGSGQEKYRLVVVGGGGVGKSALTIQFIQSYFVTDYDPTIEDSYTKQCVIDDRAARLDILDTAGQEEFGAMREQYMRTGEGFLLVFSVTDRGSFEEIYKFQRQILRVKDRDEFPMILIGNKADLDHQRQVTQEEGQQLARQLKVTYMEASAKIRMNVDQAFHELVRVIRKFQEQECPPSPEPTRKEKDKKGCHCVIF
inactive: [1] -0.016 | [2] -0.02 | [3] -0.009 | [4] -0.021 | Nexturastat A -0.015 | vemurafenib 0.011 | [5] -0.037 | [6] -0.034 | givinostat -0.017 | barasertib -0.049

SCAMP2 (UniProt H3BUB6)
inactive: [1] -0.349 | [2] 0.043 | [3] -0.166 | [4] -0.1 | Nexturastat A 0.12 | vemurafenib -0.266 | [5] -0.335 | [6] -0.232 | givinostat -0.024 | barasertib 0.034

SDCBP (UniProt O00560)
Chain of UniProt O00560 (O00560 whole entry, looked up): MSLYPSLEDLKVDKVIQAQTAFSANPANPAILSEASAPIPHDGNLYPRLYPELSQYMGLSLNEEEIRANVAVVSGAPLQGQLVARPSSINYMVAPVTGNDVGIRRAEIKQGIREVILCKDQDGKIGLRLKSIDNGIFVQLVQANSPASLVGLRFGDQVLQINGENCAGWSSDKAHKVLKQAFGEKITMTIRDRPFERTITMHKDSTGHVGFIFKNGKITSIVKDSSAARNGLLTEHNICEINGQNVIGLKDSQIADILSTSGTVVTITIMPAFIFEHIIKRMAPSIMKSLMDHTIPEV
inactive: [1] 0.007 | [2] 0.021 | [3] 0.009 | [4] 0.025 | Nexturastat A 0.001 | vemurafenib 0.051 | [5] 0.041 | [6] -0.176 | givinostat -0.027 | barasertib -0.039

RBIS (UniProt Q8N0T1)
inactive: [1] -0.099 | [2] -0.011 | [3] -0.055 | [4] 0.023 | Nexturastat A -0.012 | vemurafenib -0.002 | [5] -0.063 | [6] -0.074 | givinostat -0.02 | barasertib -0.009

SLC1A5 (UniProt Q15758)
inactive: [1] 0.007 | [2] 0.002 | [3] 0.019 | [4] -0.01 | Nexturastat A -0.053 | vemurafenib -0.006 | [5] 0.012 | [6] -0.01 | givinostat -0.022 | barasertib -0.04
